# GLP1R ag – activates the human GLP-1 receptor | P43220 | HEK293 GLP-1R CRE-luciferase, luminescence, 4-6 h; cells express a hypersensitive GLP-1R form | Potency, µM (titrated, usually from 45.6 µM), for the others: top-dose activation, most hits filed as activators | actives 0.007% (n = 380,000) | AID 624172; further: % of control where 0% means no effect
# Target sequence (P43220 whole entry, looked up): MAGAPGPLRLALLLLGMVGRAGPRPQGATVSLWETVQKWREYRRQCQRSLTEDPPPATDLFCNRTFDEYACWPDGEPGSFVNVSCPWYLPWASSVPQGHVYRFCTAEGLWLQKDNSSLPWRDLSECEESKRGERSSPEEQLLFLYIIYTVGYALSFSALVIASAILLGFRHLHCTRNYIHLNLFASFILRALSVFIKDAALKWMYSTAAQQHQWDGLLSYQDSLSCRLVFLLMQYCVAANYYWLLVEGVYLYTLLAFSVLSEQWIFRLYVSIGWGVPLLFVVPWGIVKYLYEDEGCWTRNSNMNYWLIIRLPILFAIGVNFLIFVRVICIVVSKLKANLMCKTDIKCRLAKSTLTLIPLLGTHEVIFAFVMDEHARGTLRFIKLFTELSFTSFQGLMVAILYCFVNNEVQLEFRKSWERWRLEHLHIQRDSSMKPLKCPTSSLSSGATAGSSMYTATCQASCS
# HEK293 tox – cytotoxicity in counter-screen for GLP-1R inverse agonists; AID 624418; actives 0.13% (n = 410,000); Potency, µM (doses to about 38.3 µM), inactives show top-dose activity change, negative = inhibition, actives largely listed as inhibitors; HEK293 cAMP-luciferase reporter cells, luminescence, 24 h;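 further: loss of luciferase light is scored as toxicity; on the % scale 0 is the no-effect control and ±100 the full control effect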
#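 Compound-treated cells are incubated 24 hr at 37 deg C under 5% CO2 after a 12 hour attachment period, then luciferase detection reagent is added and luminescence is measured following 12 min at room temperature; lowered signal indicates toxicity.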
# BRCA1 expr up – BRCA1 expression activation; MCF7-BRCA1-FFLuc reporter, luminescence, 48 h; response scale: scaled: vehicle 0%, 10 µM genistein 100%; Potency, µM (series often up to 46.1 µM), inactives show at the highest dose activation, actives largely listed as activators; actives 1.1% (n = 380,000); further: nearly all actives have a fitted effect of over 80% in size
#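 Using MCF7 cells harboring a BRCA1 firefly luciferase reporter, plated 2 h before compound pinning, the screen measured luminescence after 48 h incubation. Responses were normalized to DMSO and 10 microM genistein, then fitted for concentration-effect.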
# GLP-1R inv ag – acts as inverse agonist at human GLP-1 receptor; HEK293 GLP-1R CRE-luciferase, luminescence, 24 h; GLP-1R form is constitutively active; P43220; AID 624417; actives 1.6% (n = 410,000); Potency, µM (doses to about 38.3 µM), without a hit: top-dose activity change, negative = inhibition, most hits filed as inhibitors; further: on the % scale 0 is the no-effect control and ±100 the full control effect; nearly all actives have a fitted effect of over 55% in size
#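 Readout was luciferase luminescence, measured 12 min after detection reagent at room temperature. Beforehand, GLP-1R reporter HEK293 cells had sat 12 h, then received compounds for 24 hr at 37 deg C.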
# * hit, by the source's call; ? = inconclusive; / = not tested or not shown. A selection: hits, their analogues and other compounds. The true share with any hit is near 2.6%. The call rests on the fitted dose curve; in most records, active means well fitted curve in the direction sought with a large enough effect; inconclusive means small, poorly fitted or top-dose-only effect, or another doubt; inactive means no such curve, though single readings can be large; an effect the other way counts as inactive or inconclusive. Potency means the concentration at half of the fitted maximal effect.
SMILES,GLP1R ag,HEK293 tox,BRCA1 expr up,GLP-1R inv ag
COc1ccc(C)cc1S(=O)(=O)NCC(c1cccnc1)N1CCc2ccccc2C1 (centres undefined),10%,-12%,-26%,?
O=C(Nc1nccs1)OCc1ccccc1,15%,-15%,14µM*,21%
CC(Sc1ccccc1F)C(=O)Nc1ccc2c(c1)OCCO2 (centres undefined),13%,6%,11µM*,6%
CCCC1=Nc2cc(C(=O)NC3CCCCC3)ccc2Sc2ccc(C)cc21,/,?,/,0.79µM*
CCn1nnnc1SCC(=O)N(C1CCCCC1)C1CCCCC1,6%,-18%,-8%,8.9µM*
COc1ccc(/C(C)=N/NC(=S)NCCc2ccccc2)c(O)c1,8%,?,-38%,2µM*
C[C@@H](O)[C@H]1C(=O)N2C(C(=O)O)=C(S[C@@H]3CN[C@H](CNS(N)(=O)=O)C3)[C@H](C)[C@H]12,7%,/,/,/
CCOC(=O)CNC(=O)c1sc(NC(=O)c2cccc(F)c2)nc1C,0%,9%,8.9µM*,10%
CCC(=O)Nc1cc(-c2nc3cc(C)cc(C)c3o2)ccc1C,/,3%,/,2%
O=C(COC(=O)c1cccc(-n2cnnn2)c1)c1ccc(F)cc1,19%,1%,?,82%
C=C1[C@H](C)CN(S(=O)(=O)C(C)(C)C)[C@H]1CCO,8%,2%,0%,1%
Cc1ccc(-c2ccc(/C=N/N3C(=O)C4C5C=CC(C6CC56)C4C3=O)o2)c([N+](=O)[O-])c1 (centres undefined),2%,-27%,2%,3.5µM*
CC1CCc2c(C(=O)OCC(=O)Nc3cccc(S(=O)(=O)N4CCCCCC4)c3)csc2C1 (centres undefined),-3%,-2%,-58%,2.5µM*
COC(=O)C/C(C)=N/Nc1ccc(S(=O)(=O)N2CCCC2)cc1[N+](=O)[O-],-1%,1%,-2%,18%
CCN(CC)CCN(C(=O)c1ccc2c(c1)OCCO2)c1nc2cc(C)cc(C)c2s1,-4%,15%,-45%,11µM*
Cc1nc(CN(C)C(=O)c2cc(COc3c(F)cccc3F)on2)cs1,6%,-5%,35%,-10%
CC(=O)c1ccc(S(=O)(=O)N2CCN(c3nn(C)c(=O)n(C)c3=O)CC2)cc1,-1%,13%,0%,18%
CCN(CC)c1ccc(/C=C2\C=Cc3ccccc32)cc1,/,/,4.5µM*,/
Cc1ccc(C(C#N)c2ccc(C(=O)c3ccc(F)cc3)cc2)cc1 (centres undefined),-3%,13%,0%,11µM*
CCOC(=O)c1ccc(N2C(=O)c3[nH]nc(-c4ccc(C)cc4)c3C2c2cccs2)cc1 (centres undefined),-5%,?,-68%,8.9µM*
CC(=O)Nc1ccc(S(=O)(=O)NCCC(=O)OCc2ccc([N+](=O)[O-])cc2)cc1,-3%,-2%,-15%,2%
CN1CCc2c1nc1ccccc1c2N=C1CCCN1Cc1ccccc1,-3%,?,-10%,?
CC(C)C(=O)NC(c1cccc([N+](=O)[O-])c1)c1ccc2cccnc2c1O (centres undefined),-14%,2.5µM*,-82%,?
N#Cc1nc(-c2cccs2)oc1NCCc1ccccc1,25%,-5%,11µM*,?
CCN1CCN(c2cc(C)c3cc(NC(=S)NCc4cccs4)ccc3n2)CC1,17%,?,-23%,?
SMILES,GLP1R ag,HEK293 tox,BRCA1 expr up,GLP-1R inv ag
Cc1cc(Nc2cccc(Cl)c2)nc2ccc(NC(=O)Cc3cccc(C(F)(F)F)c3)cc12,-10%,?,-73%,4µM*
CCn1cc(CN2CCCC(C(=O)Nc3cccc(-c4cc5ccccc5[nH]4)c3)C2)c(C)n1 (centres undefined),1%,?,-11%,11µM*
O=S(=O)(c1ccccc1Br)N1CCN(c2nc(-c3cccs3)nc3ccccc23)CC1,/,/,24%,/
Cc1ccc(C(=O)Sc2cccccc2=O)cc1,0%,-52%,-26%,?
O=C(CN1CCCN(Cc2ccc(F)cc2Cl)C1=O)NC1CCCCCC1,17%,-2%,-20%,?
Cc1cc(C)cc(OCC(=O)NNC(=O)c2ccccn2)c1,-1%,?,-32%,13µM*
Clc1ccc(CN=C2Nc3ccccc3CS2)cc1,14%,-13%,8.9µM*,?
Nc1c(-c2ccc(F)c(F)c2)nc2ncccn12,/,-6%,/,18%
O=S(=O)(NCc1nc2cccnc2n1Cc1ccc(F)cc1)c1ccc(Cl)s1,/,12%,/,-7%
CCCCOC1CC(c2ccc(OCc3ccc(OC)cc3)c(OC)c2)N(C)O1 (centres undefined),11%,-17%,46%,10µM*
COc1ccc(NS(=O)(=O)c2cc3[nH]c(=O)c(=O)[nH]c3cc2C)cc1OC,/,-11%,/,3%
COc1cccc(NC(=O)Nc2nc(SC(C)(C)C)ns2)c1,0%,?,12%,5.6µM*
CN(C(=O)c1ccccc1Cl)C1CCCCC1,4%,3%,13%,4%
COc1ccc(Nc2ncc(C(=O)N3CCN(c4cccc(Cl)c4)CC3)c3ccccc23)cc1,-2%,7%,-58%,8.9µM*
CC(C)(C)OC(=O)N(Cc1ccccc1)Cc1ccccc1OCc1cccc(NC(=O)C2CCC2)c1,13%,7%,-31%,?
C=CCSc1nnc(-c2ccc([N+](=O)[O-])cc2)o1,3%,-10%,10µM*,4%
COc1ccc(-c2cn3c(C)c(C(=O)N4CCCc5ccccc54)sc3n2)cc1,4%,-21%,-21%,8.9µM*
CS(=O)(=O)N(CC(=O)Nc1ccc2c(c1)OCO2)c1ccccc1,-2%,-4%,25%,2%
CN1CCN(C(CNS(=O)(=O)c2ccc([N+](=O)[O-])cc2)c2ccc(F)cc2)CC1 (centres undefined),-12%,-1%,-5%,11µM*
COc1ccc2c(c1OC)C(=O)N1c3ccccc3SC21 (centres undefined),22%,3%,5µM*,68%
CCc1ccc(CN2CCC(Oc3ccc(C(=O)N4CCCCC4)cc3)CC2)cc1,8%,?,-29%,?
O=C(NCc1cccnc1)C1CC(c2ccccc2Cl)=NO1 (centres undefined),2%,3%,-45%,-1%
CCCCOc1ccc(C(=O)N=c2sccn2C)cc1OC,11%,1%,4µM*,96%
O=C(c1cccc([N+](=O)[O-])c1)N1CCCN(C(=O)c2cccc([N+](=O)[O-])c2)CC1,5%,2%,-19%,22%

# Bioassay records: PubChem, National Center for Advancing Translational Sciences (NCATS)
